Records with an inconclusive call do not appear. Activity calls are given as the source filed them. Unless noted, the call rests on the fitted dose curve; in most records, active means well fitted curve in the direction sought with a large enough effect in the repeat runs; inconclusive means weak or mixed curves; inactive means no such curve, though single readings can be large; an effect the other way counts as inactive or inconclusive.
Assays:
[1] = molecular target: Thyrotropin receptor (Homo sapiens) (UniProt P16473); experiment: qHTS assay to identify small molecule antagonists of the thyroid stimulating hormone receptor (TSHR) signaling pathway (AID 1259385; calls by dose curve; further: nearly all actives have a fitted effect of over 20% in size)
In short: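 Antagonist mode: compound-treated TSHR-expressing HEK293 cells were stimulated with 1.5 ng/mL TSH (final) in presence of Ro20-1724 for 30 min at RT. HTRF cAMP detection after 1 h; each compound tested at 15 concentrations, triplicate.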

[2] = qHTS assay to identify small molecule agonists of the estrogen receptor alpha (ER-alpha) signaling pathway in the presence of an antagonist - cell viability counter screen (AID 1259386); further: series mostly up to about 92 µM; nearly all actives have a fitted effect of over 30% in size
In short: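 Compounds tested at 15 concentrations for 22 h at 37C alongside 10.0nM (final) ICI-182,780 antagonist, in VM7Luc4E2 cells grown in phenol red-free, charcoal-stripped medium. Viability read by CellTiter-Fluor fluorescence after 1 h reagent incubation.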

[3] = molecular target: Progesterone receptor (Homo sapiens) (UniProt P06401); experiment: qHTS assay to identify small molecule agonists of the progesterone receptor (PR) signaling pathway (AID 1346784; calls by dose curve; further: nearly all actives have a fitted effect of over 30% in size)
In short: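 Reporter assay, GripTite PR-UAS-bla HEK 293T cells: 16 hr exposure to DMSO-dissolved compounds at 37C, 5% CO2, in steroid-depleted (2% charcoal-stripped FBS) medium; beta-lactamase measured by FRET fluorescence.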

[4] = molecular target: Progesterone receptor (Homo sapiens) (UniProt P06401); experiment: qHTS assay to identify small molecule antagonists of the progesterone receptor (PR) signaling pathway (AID 1346795; active means well fitted inhibition curve with a large enough effect in the signal ratio in the repeat runs, not every such curve was filed as active; the % refers to the signal ratio)
In short: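 Stimulus R5020 at 1 nM final; cells HEK293T PR-UAS-bla; medium with 2% charcoal-stripped FBS; compound exposure 16 hr at 37C, 5% CO2; detection by FRET beta-lactamase substrate, 2 hr, room temperature.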

[5] = qHTS assay to identify small molecule antagonists of the progesterone receptor (PR) signaling pathway - cell viability counter screen (AID 1346798); further: series mostly up to about 92 µM; nearly all actives have a fitted effect of over 50% in size
In short: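 In the same plates used for the beta-lactamase readout, cell viability of compound- and R5020-treated PR-UAS-bla HEK293T cells (16 hr, 37C) was assessed by CellTiter-Glo luminescence.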

[6] = qHTS assay to identify small molecule agonists of the progesterone receptor (PR) signaling pathway - cell viability counter screen (AID 1346799; calls by dose curve; further: nearly all actives have a fitted effect of over 45% in size)
In short: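 Multiplexed viability read: CellTiter-Glo luminescence, 30 min RT, following LiveBLAzer FRET measurement on PR-UAS-bla HEK293T cells exposed to compounds 16 hr.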

[7] = qHTS assay to identify small molecule antagonists of the TGF-beta/Smad signaling pathway - cell viability counter screen (AID 1346824); further: nearly all actives have a fitted effect of over 50% in size
In short: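 Cytotoxicity counter-screen run in the same wells as the beta-lactamase Smad reporter read: CellTiter-Glo luminescence after 30 min at room temperature. HEK 293T SBE-bla cells had 5 hr compound exposure at 37 C with TGF-beta1 (0.25 ng/mL stock).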

[8] = qHTS assay to identify small molecule agonists of the TGF-beta/Smad signaling pathway - cell viability counter screen (AID 1346829); further: top concentration of the series differs between compounds; nearly all actives have a fitted effect of over 45% in size
In short: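 Tox21 qHTS format: SBE-bla HEK 293T cells treated with DMSO-dissolved compounds for 5 hr; CellTiter-Glo luminescence after 30 min at room temperature.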

[9] = qHTS assay to identify small molecule agonists of the TGF-beta/Smad signaling pathway (AID 1346859; active means well fitted activation curve with a large enough effect in the signal ratio in the repeat runs, not every such curve was filed as active; the % refers to the signal ratio; further: series mostly up to about 77 µM)
In short: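 Screening used HEK 293T SBE-bla cells at 4,000/well. Test agents: 5 hr, 37 C. Detection: FRET substrate, 2 hr RT, then excitation 405 nm with emissions at 460 and 530 nm.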

[10] = molecular target: Thyrotropin-releasing hormone receptor (Homo sapiens) (UniProt P34981); experiment: qHTS assay to identify small molecule antagonists of the thyrotropin-releasing hormone receptor (TRHR) signaling pathway (AID 1346877; active means well fitted inhibition curve with a large enough effect in the repeat runs, not every such curve was filed as active; further: series mostly up to about 51 µM)
In short: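 Antagonist mode: after a 5 min room-temperature compound exposure, cells were stimulated with 1 nM (final) TRH. Dye-loaded TRHR-HEK293 cells were used, and calcium-dependent fluorescence was followed for 3 min, with 15-point titrations run in triplicate.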

[11] = molecular target: Thyrotropin-releasing hormone receptor (Homo sapiens) (UniProt P34981); experiment: qHTS assay to identify small molecule agonists of the thyrotropin-releasing hormone receptor (TRHR) signaling pathway (AID 1346891; calls by dose curve; further: series mostly up to about 58 µM)
In short: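 Readout was intracellular calcium fluorescence in TRHR-Hek293 cells. Cells were incubated 18 h, dye-loaded 2 h at 37 °C, and treated with compound in agonist mode.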

[12] = Human pregnane X receptor (PXR) small molecule agonists, qHTS cell viability counter screen (AID 1346977); further: nearly all actives have a fitted effect of over 50% in size
In short: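 In each well, the PXR reporter HepG2 line was checked for viability: CellTiter-Fluor reagent added 23hr post-dosing, fluorescence read after 1hr incubation at 37C.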

[13] = Caspase-3/7 induction in HepG2 cells by small molecules, qHTS assay (AID 1346978); further: nearly all actives have a fitted effect of over 15% in size
In short: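 Caspase-3/7 induction was measured by Caspase-Glo 3/7 luminescence (30 min, room temperature) after a 17 hr compound exposure of wild-type HepG2 cells seeded at 2,000 per well and pre-incubated 5 hr.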

[14] = Caspase-3/7 induction in CHO-K1 cells by small molecules, qHTS assay (AID 1346980); further: nearly all actives have a fitted effect of over 15% in size
In short: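 Luminescent Caspase-Glo 3/7 read (30min, room temperature) quantified apoptosis induction. Cells were wild-type CHO-K1, treated with compound for 17hr at 37 C and 5% CO2.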

[15] = Caspase-3/7 induction in HepG2 cells by small molecules, qHTS cell viability counter screen (AID 1346981); further: series mostly up to about 92 µM; nearly all actives have a fitted effect of over 30% in size
In short: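 CellTiter-Fluor fluorescence measured viability in the same wells used for Caspase-Glo 3/7. HepG2 (wild type) at 2,000 cells/well were pre-incubated 5 hr, dosed, and given reagent at 16 hr, with 1 hr further at 37C.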

[16] = molecular target: Nuclear receptor subfamily 1 group I member 2 (Homo sapiens) (UniProt O75469); experiment: Human pregnane X receptor (PXR) small molecule agonists, qHTS assay (AID 1346982); further: nearly all actives have a fitted effect of over 35% in size
In short: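 Agonist mode: luminescence from ONE-Glo after 24 h compound exposure at 37C in HepG2 cells carrying hPXR-responsive CYP3A4 luciferase, plated in charcoal-stripped serum medium 5 h beforehand.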

[17] = molecular target: Nuclear receptor subfamily 1 group I member 2 (Rattus norvegicus) (UniProt Q9R1A7); experiment: Rat pregnane X receptor (rPXR) activation by small molecules, qHTS assay (AID 1346983); conditions: rPXR luciferase reporter cells, One-Glo luminescence, 24 h; max activation: stronger effect = higher value; further: nearly all actives have a fitted effect of over 20% in size
In short: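 Luminescent readout (One-Glo luciferase, 30 min room temperature) followed 24 hr compound treatment at 37 C of rPXR cells plated 2,000 per well and preincubated 5hr; qHTS format with compounds delivered in DMSO.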

[18] = molecular target: Nuclear receptor subfamily 1 group I member 2 (Homo sapiens) (UniProt O75469); experiment: CYP3A4 induction through human pregnane X receptor (PXR) by small molecules, qHTS assay (AID 1346984); further: nearly all actives have a fitted effect of over 40% in size
In short: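 Read-out is luminescence after One-Glo addition, following a 3 hr, 37C incubation with Luciferin-IPA CYP3A4 substrate (3uM final). Before that, compounds were on DPX-2 cells (HepG2 co-transfected with PXR element plus CYP3A4-promoter luciferase) for 24 hr at 37C.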

[19] = molecular target: Nuclear receptor subfamily 1 group I member 2 (Homo sapiens) (UniProt O75469); experiment: Human pregnane X receptor (PXR) activation by small molecules, qHTS assay (AID 1346985); further: nearly all actives have a fitted effect of over 40% in size
In short: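 DPX-2 cells (HepG2 co-transfected with a PXR response element and a CYP3A4-promoter luciferase construct) were seeded at 2,000 per well, rested 5 hr at 37C, then exposed to DMSO-dissolved compounds for 24 hr. Activation was read as luciferase luminescence.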

[20] = Caspase-3/7 induction in CHO-K1 cells by small molecules, qHTS cell viability counter screen (AID 1346979); further: nearly all actives have a fitted effect of over 35% in size
In short: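 Following a 5hr settling period, CHO-K1 cells at 1,500 per well received DMSO-dissolved compounds. Cell viability was quantified 16hr later by CellTiter-Fluor fluorescence, measured after 1hr with reagent at 37C.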
On the % scale 0 is the no-effect control and ±100 the full control effect.

Chain of Progesterone receptor (Homo sapiens) (P06401 whole entry, looked up): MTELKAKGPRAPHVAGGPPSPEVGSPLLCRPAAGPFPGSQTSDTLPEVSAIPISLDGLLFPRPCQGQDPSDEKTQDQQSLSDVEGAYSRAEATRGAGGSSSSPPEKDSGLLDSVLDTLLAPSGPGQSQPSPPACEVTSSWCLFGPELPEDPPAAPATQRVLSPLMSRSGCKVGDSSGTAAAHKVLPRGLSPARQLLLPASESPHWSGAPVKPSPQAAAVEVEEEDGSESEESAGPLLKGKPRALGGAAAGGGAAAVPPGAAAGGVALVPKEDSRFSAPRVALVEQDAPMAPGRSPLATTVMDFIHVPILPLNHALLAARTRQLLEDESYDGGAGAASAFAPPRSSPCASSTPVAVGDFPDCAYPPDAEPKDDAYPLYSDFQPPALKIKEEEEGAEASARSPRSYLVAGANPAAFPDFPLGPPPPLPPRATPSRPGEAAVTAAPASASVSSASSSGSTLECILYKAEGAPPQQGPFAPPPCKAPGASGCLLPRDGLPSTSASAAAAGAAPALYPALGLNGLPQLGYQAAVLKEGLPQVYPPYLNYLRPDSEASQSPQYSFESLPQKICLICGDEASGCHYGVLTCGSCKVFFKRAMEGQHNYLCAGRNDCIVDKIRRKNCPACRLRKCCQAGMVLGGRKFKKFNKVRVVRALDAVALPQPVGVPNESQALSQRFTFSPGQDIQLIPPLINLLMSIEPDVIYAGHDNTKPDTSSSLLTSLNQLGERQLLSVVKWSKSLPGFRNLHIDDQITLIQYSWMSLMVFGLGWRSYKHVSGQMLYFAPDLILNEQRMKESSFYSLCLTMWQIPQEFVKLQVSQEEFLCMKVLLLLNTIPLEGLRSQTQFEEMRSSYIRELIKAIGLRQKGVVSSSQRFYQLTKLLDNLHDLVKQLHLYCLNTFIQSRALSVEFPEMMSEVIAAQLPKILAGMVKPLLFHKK
Chain of Thyrotropin receptor (Homo sapiens) (P16473 whole entry, looked up): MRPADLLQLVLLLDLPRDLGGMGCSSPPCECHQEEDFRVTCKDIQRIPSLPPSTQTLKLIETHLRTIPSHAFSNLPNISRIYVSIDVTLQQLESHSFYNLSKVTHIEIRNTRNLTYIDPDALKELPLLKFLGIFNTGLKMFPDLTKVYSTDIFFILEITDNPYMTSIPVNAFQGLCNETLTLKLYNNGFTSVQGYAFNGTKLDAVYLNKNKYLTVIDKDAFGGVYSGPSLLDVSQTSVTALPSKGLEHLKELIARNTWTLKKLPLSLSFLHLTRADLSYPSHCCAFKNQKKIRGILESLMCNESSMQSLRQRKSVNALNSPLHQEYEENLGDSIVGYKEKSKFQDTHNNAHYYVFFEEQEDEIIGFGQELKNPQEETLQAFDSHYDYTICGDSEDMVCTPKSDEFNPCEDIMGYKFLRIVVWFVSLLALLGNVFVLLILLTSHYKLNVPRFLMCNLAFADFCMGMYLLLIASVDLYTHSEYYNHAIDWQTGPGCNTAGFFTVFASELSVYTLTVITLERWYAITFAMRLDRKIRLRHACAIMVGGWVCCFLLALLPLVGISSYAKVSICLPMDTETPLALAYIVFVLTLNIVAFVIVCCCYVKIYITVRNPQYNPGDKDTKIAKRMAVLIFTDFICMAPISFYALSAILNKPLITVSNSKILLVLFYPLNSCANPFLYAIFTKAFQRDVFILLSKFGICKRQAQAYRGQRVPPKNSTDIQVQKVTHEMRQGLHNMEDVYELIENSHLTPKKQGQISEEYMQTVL
Chain of Nuclear receptor subfamily 1 group I member 2 (Homo sapiens) (O75469 whole entry, looked up): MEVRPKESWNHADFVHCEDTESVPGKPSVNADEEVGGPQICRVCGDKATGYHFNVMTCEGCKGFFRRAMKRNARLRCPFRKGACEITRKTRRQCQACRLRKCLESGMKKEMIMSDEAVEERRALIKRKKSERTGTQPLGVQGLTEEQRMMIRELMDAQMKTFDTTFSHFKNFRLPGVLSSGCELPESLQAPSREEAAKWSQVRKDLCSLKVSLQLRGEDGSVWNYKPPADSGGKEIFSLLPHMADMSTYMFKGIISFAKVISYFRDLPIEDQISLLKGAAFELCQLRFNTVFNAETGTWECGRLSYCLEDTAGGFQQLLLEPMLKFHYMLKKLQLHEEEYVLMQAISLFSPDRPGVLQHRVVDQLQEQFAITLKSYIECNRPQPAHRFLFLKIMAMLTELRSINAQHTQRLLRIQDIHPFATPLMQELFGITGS
Chain of Thyrotropin-releasing hormone receptor (Homo sapiens) (P34981 whole entry, looked up): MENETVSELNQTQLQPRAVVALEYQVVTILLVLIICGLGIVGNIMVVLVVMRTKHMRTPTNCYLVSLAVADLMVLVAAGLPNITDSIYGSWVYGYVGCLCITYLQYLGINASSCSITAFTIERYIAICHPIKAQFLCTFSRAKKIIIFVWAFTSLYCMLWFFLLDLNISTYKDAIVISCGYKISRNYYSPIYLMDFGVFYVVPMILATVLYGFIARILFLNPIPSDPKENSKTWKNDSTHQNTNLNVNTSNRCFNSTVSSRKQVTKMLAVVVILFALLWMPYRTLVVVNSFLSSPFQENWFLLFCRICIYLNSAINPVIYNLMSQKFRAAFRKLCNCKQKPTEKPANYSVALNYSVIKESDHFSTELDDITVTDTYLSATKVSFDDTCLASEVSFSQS
Chain of Nuclear receptor subfamily 1 group I member 2 (Rattus norvegicus) (Q9R1A7 whole entry, looked up): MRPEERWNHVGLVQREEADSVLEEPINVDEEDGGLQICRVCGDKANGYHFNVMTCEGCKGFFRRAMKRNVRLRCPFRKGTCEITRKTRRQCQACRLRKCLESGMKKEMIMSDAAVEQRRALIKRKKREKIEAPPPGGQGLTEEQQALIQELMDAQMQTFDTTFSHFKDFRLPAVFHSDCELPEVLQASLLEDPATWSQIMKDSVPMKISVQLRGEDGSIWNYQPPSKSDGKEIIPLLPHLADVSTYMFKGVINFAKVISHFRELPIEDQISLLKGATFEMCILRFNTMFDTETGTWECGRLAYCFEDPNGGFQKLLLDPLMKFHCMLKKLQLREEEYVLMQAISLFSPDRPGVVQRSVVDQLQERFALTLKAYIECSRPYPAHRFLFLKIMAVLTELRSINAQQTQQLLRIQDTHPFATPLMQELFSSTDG

O=c1[nH]c2ccccc2c(=O)n1CCCl
inactive: Potency [1] | outcome [2] | Potency [3] | Potency [4] | Potency [5] | Potency [6] | outcome [7] | outcome [8] | outcome [9] | outcome [10] | outcome [11] | Potency [12] | outcome [13] | outcome [14] | outcome [15] | Potency [16]

Cc1ncc(CSSCc2cnc(C)c(O)c2CO)c(CO)c1O
inactive: Potency [1] | outcome [2] | Potency [3] | Potency [4] | Potency [5] | Potency [6] | outcome [7] | outcome [8] | outcome [9] | outcome [10] | outcome [11] | Potency [12] | outcome [13] | outcome [14] | outcome [15] | Potency [16] | max activation [17] -2.5% | Potency [18] | Potency [19]

O=[N+]([O-])c1ccc(CCO)cc1
inactive: Potency [1] | outcome [2] | Potency [3] | Potency [4] | Potency [5] | Potency [6] | outcome [7] | outcome [8] | outcome [9] | outcome [11] | Potency [12] | outcome [13] | Potency [20] | outcome [14] | outcome [15] | Potency [16]

NC(=S)Nc1cccc2ccccc12
inactive: activity change, negative = inhibition [1] 2.83% [at 8.39 µM] | activity change, negative = cytotoxicity [2] 0.0918% [at 8.39 µM] | activation [3] -0.12% [at 8.39 µM] | activity change, negative = inhibition [4] -2.03% [at 8.39 µM] | activity change, negative = cytotoxicity [5] -13.4% [at 8.39 µM] | activity change, negative = cytotoxicity [6] -0.848% [at 8.39 µM] | viability change, negative = cytotoxic [7] 11.5% [at 6.97 µM] | activity change, negative = cytotoxicity [8] -4.69% [at 6.97 µM] | activation [9] -0.913% [at 6.97 µM] | activation [11] -0.377% [at 5.23 µM] | activity change, negative = cytotoxicity [12] -0.344% [at 8.39 µM] | caspase activation [13] 1% [at 8.39 µM] | activity change, negative = cytotoxicity [20] -1.57% [at 8.39 µM] | caspase-3/7 activation [14] 0.137% [at 8.39 µM] | activity change, negative = cytotoxicity [15] -1.33% [at 8.39 µM] | activation [16] -0.9% [at 8.39 µM]

C=C(C)C(=O)OCCC(C)OC(=O)C(=C)C (stereo unspecified)
inactive: Potency [1] | outcome [2] | Potency [3] | Potency [4] | Potency [5] | Potency [6] | outcome [7] | outcome [8] | outcome [9] | outcome [11] | Potency [12] | outcome [13] | Potency [20] | outcome [14] | outcome [15] | Potency [16]

C[N+](C)(C)CC[N+]1(C)Cc2c(Cl)c(Cl)c(Cl)c(Cl)c2C1
inactive: Potency [1] | outcome [2] | Potency [3] | Potency [4] | Potency [5] | Potency [6] | outcome [7] | outcome [8] | outcome [9] | outcome [10] | outcome [11] | outcome [13] | Potency [20] | outcome [14] | Potency [16] | max activation [17] -3.39% | Potency [18] | Potency [19]

Reference: PubChem BioAssay (Tox21)
